Results as given in the supplement of paper PMC3334620.
The full ranking holds about 33,000 sequences; the median of “E-score (-0.5 to 0.5)” is about -0.043, and the highest 2% start at about 0.37. This is one part of a sample in which the highest values are shown more often than they occur.

target: T1, Upc2 (UniProt Q12151); assay: PBM E-score (8-mer binding enrichment) (E-score (-0.5 to 0.5)); higher = stronger / more preferred TF binding; conditions: protein concentration: 200 nM; construct: GST-full length
T1 sequence: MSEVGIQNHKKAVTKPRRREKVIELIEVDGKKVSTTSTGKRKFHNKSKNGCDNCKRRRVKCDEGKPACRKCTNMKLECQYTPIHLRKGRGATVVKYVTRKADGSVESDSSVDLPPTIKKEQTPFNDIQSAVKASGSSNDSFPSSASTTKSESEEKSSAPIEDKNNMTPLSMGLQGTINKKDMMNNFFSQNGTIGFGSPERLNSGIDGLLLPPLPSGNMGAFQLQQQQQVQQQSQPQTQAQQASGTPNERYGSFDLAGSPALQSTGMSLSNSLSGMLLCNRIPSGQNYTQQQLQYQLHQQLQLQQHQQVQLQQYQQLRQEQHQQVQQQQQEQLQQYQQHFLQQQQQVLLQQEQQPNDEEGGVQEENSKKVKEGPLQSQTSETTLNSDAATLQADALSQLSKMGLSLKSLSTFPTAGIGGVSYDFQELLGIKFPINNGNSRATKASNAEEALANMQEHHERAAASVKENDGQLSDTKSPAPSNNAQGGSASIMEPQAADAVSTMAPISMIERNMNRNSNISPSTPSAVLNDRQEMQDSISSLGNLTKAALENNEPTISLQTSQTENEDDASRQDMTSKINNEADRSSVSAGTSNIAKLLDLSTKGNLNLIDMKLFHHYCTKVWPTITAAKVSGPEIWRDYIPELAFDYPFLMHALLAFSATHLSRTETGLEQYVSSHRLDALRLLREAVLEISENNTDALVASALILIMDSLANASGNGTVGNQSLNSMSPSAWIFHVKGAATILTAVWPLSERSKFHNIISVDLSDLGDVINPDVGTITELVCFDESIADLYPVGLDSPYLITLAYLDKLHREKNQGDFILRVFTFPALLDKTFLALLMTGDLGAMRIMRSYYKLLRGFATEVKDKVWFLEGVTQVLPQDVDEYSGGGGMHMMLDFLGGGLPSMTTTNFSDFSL
Experimental: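 Universal 'all 10-mer' protein binding microarrays (Agilent AMADID 015681) probed with GST-tagged S. cerevisiae TFs (full-length or DBD) made by in vitro transcription/translation (PURExpress), about 100-200 nM. Bound TF was detected with fluorescent anti-GST. Each ungapped 8-mer (which stands for itself and its reverse complement) is scored by the PBM enrichment score (E-score), a modified Wilcoxon-Mann-Whitney statistic from -0.5 to +0.5, computed with the Universal PBM Analysis Suite. Scale: above 0.35 generally sequence-specific binding.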

Compared with TACCATGA, ACTGAACA is higher in “PBM E-score” value: -0.108 for the first, 0.0269 for the second.

Compared with ACTGAACG, CCTGAACC is lower in “PBM E-score” value: 0.395 for the first, -0.146 for the second.

Compared with CCTGAACG, CCTGAACA is lower in “PBM E-score” value: 0.394 for the first, -0.0282 for the second.

Going from ACTGAACT to GCTCTTAA, the “PBM E-score” value rises from -0.0256 to 0.108.

Going from AGCAGAAG to ACAAATTC, the “PBM E-score” value rises from -0.255 to -0.0428.

Going from GGGCTGTA to CATCGTTA, the “PBM E-score” value rises from -0.0846 to 0.324.

Compared with AATCGTTA, AATCGTTC is higher in “PBM E-score” value: 0.292 for the first, 0.396 for the second.

Going from CATCGTTC to CATCGTGC, the “PBM E-score” value falls from 0.416 to 0.054.

First: AATCGTTG
Second: TACAGGAA
The “PBM E-score” value of the first is higher: 0.142 for the first, 0.0741 for the second.

First: ATCCGAGG
Second: AGTCCTGA
The “PBM E-score” value of the first is higher: 0.18 for the first, -0.291 for the second.

Going from AAAGGGCC to CATTTAGC, the “PBM E-score” value rises from -0.285 to -0.0255.

Going from CGTTTAGA to AGTTTAGC, the “PBM E-score” value falls from 0.466 to 0.00286.

Compared with GGTTTAGA, AGTTTAGA is higher in “PBM E-score” value: -0.055 for the first, -0.00847 for the second.

First: CGTTTAGC
Second: GGACTACA
The “PBM E-score” value of the first is higher: 0.48 for the first, -0.219 for the second.

First: ATTCCATC
Second: CCCTACTA
The “PBM E-score” value of the first is higher: 0.0445 for the first, -0.242 for the second.

Going from ATTGGTTA to AGTGAGTC, the “PBM E-score” value falls from -0.0342 to -0.211.

Going from CAGTTGTC to CAGAGAGC, the “PBM E-score” value falls from -0.147 to -0.203.

First: GGATTTAC
Second: AGCAGATG
The “PBM E-score” value of the first is higher: 0.00936 for the first, -0.221 for the second.

First: AACGATTG
Second: AACGATTC
The “PBM E-score” value of the first is lower: 0.391 for the first, 0.393 for the second.

Compared with CACGATTC, AGCGATTC is lower in “PBM E-score” value: 0.258 for the first, 0.181 for the second.

Going from ACCGATTG to AACGATTA, the “PBM E-score” value rises from 0.0763 to 0.364.

Going from TAAAATCA to ACGTGCTA, the “PBM E-score” value rises from 0.0046 to 0.207.

Going from CCCGCAAG to ATGTCATG, the “PBM E-score” value rises from -0.239 to -0.0317.

Compared with CATGGATA, ACGAAGGA is higher in “PBM E-score” value: -0.0903 for the first, 0.379 for the second.

Going from GCGAACGA to CCGAAGGA, the “PBM E-score” value falls from 0.418 to -0.0603.

Compared with GCGAACAA, ACGAACGA is higher in “PBM E-score” value: 0.139 for the first, 0.435 for the second.

Going from ACGAACAG to ACGAACGC, the “PBM E-score” value rises from 0.314 to 0.323.

First: TCGAACGA
Second: ACGAAGGG
The “PBM E-score” value of the first is higher: 0.368 for the first, 0.287 for the second.

Going from GCGAACGC to ACGAACGG, the “PBM E-score” value rises from 0.158 to 0.387.

Compared with ACGAACGT, TCGGTGCA is lower in “PBM E-score” value: 0.32 for the first, -0.104 for the second.

Going from GTAATATA to CTTTCTCA, the “PBM E-score” value falls from 0.197 to 0.0661.

Compared with AGCTCAGA, ACCGACTA is higher in “PBM E-score” value: -0.0803 for the first, 0.0499 for the second.

First: ATCGAGGG
Second: ATACATGC
The “PBM E-score” value of the first is lower: -0.0211 for the first, 0.169 for the second.

Compared with AAAACCAC, CCGAAGAA is lower in “PBM E-score” value: -0.0422 for the first, -0.127 for the second.

First: AAGATGCC
Second: CCGAACGC
The “PBM E-score” value of the first is lower: 0.00959 for the first, 0.0534 for the second.

Going from CCGAACGA to CCGAACGG, the “PBM E-score” value falls from 0.384 to 0.199.

First: ATTATGAG
Second: GCAAGGAC
The “PBM E-score” value of the first is higher: -0.102 for the first, -0.135 for the second.

Going from ACTTCACG to ACGAGAGA, the “PBM E-score” value rises from 0.0222 to 0.343.

First: GCGAGAGC
Second: ATGAGATG
The “PBM E-score” value of the first is higher: 0.23 for the first, -0.243 for the second.

First: CCGAGATC
Second: ACGAGATG
The “PBM E-score” value of the first is lower: 0.018 for the first, 0.38 for the second.

Compared with ACGAGATA, ACGAGACC is lower in “PBM E-score” value: 0.355 for the first, 0.347 for the second.

Going from ACGAGAGC to ACGAGATC, the “PBM E-score” value rises from 0.375 to 0.408.

Going from ACGTCCCA to CCGCCCAG, the “PBM E-score” value rises from -0.208 to -0.0999.

First: CGAAACAA
Second: ATTTGCGC
The “PBM E-score” value of the first is higher: 0.188 for the first, 0.024 for the second.

Compared with GGATGCTA, ATTTCGCC is higher in “PBM E-score” value: -0.0482 for the first, 0.131 for the second.

Going from CGAGCATA to CCTTAGGC, the “PBM E-score” value falls from 0.175 to -0.0987.

First: GACGAATC
Second: CACGAATC
The “PBM E-score” value of the first is higher: 0.138 for the first, 0.0313 for the second.

First: AACGAATC
Second: CACGAAAA
The “PBM E-score” value of the first is higher: 0.39 for the first, 0.134 for the second.

Going from AGCGAATG to AACGAATG, the “PBM E-score” value rises from 0.177 to 0.416.

Going from TACGAAAA to GACGAATA, the “PBM E-score” value falls from 0.411 to 0.0289.

Compared with TACGAATA, CACGAATG is lower in “PBM E-score” value: 0.415 for the first, 0.0101 for the second.

Going from GACGAAAA to CACGAATA, the “PBM E-score” value falls from 0.177 to 0.175.

First: CGACCAGA
Second: GACCGTGA
The “PBM E-score” value of the first is higher: 0.0386 for the first, -0.166 for the second.

First: CCGCTGGA
Second: ATAATTGC
The “PBM E-score” value of the first is lower: -0.0874 for the first, -0.037 for the second.

Going from AACCTGCT to CACCATGC, the “PBM E-score” value falls from -0.0408 to -0.295.

Going from CCGGGCTA to CACGTACG, the “PBM E-score” value rises from -0.18 to 0.346.

First: ATAACGAT
Second: ACCGAATA
The “PBM E-score” value of the first is higher: 0.144 for the first, 0.0988 for the second.

Compared with AACGAATA, ATCGAATA is lower in “PBM E-score” value: 0.381 for the first, 0.211 for the second.

Going from AAGGAATT to AAAGAATT, the “PBM E-score” value rises from -0.215 to -0.0689.

Going from AACGAATT to GATCAGCC, the “PBM E-score” value falls from 0.378 to -0.29.

Compared with ATCTTCCG, AGCTTTTA is lower in “PBM E-score” value: 0.168 for the first, 0.163 for the second.

Compared with TGTGCGAA, GTAACGAC is higher in “PBM E-score” value: 0.0333 for the first, 0.326 for the second.

First: GGAACGAC
Second: GGAACGTA
The “PBM E-score” value of the first is higher: 0.453 for the first, 0.282 for the second.

Going from GGAACGCC to CGAACGTC, the “PBM E-score” value rises from 0.013 to 0.135.

First: CGAACAAA
Second: CGAACGCC
The “PBM E-score” value of the first is higher: 0.183 for the first, 0.0792 for the second.

Going from CGAACGGA to CGAACGAC, the “PBM E-score” value rises from 0.223 to 0.401.

Compared with GGAACGAA, GGAACGCA is lower in “PBM E-score” value: 0.464 for the first, 0.174 for the second.

First: CGAACGAA
Second: ATCCTTAC
The “PBM E-score” value of the first is higher: 0.398 for the first, -0.0381 for the second.

Going from AAAACTCA to CGACCCTC, the “PBM E-score” value rises from -0.0631 to 0.0606.

Compared with AAGCCCAC, AAATGCAG is lower in “PBM E-score” value: -0.0729 for the first, -0.0984 for the second.

First: GCTGGATA
Second: CCCTGTAG
The “PBM E-score” value of the first is higher: -0.131 for the first, -0.234 for the second.

First: AGAACGAT
Second: AGAACGTC
The “PBM E-score” value of the first is higher: 0.342 for the first, -0.066 for the second.

Going from AGAACGTG to AGAACGAC, the “PBM E-score” value rises from -0.00321 to 0.391.

Compared with AGAACGAA, CTAACGAG is lower in “PBM E-score” value: 0.376 for the first, 0.343 for the second.

First: CGAACGAG
Second: ATAACGAC
The “PBM E-score” value of the first is higher: 0.427 for the first, 0.159 for the second.

Going from ACAACGAG to AGAACAAA, the “PBM E-score” value falls from 0.257 to 0.103.

First: CGAACGCG
Second: AGAACGAG
The “PBM E-score” value of the first is lower: 0.185 for the first, 0.42 for the second.

Compared with AAACCTGT, GCTCTCAC is lower in “PBM E-score” value: 0.225 for the first, -0.32 for the second.

Compared with TCCGCGCA, AAATACTC is lower in “PBM E-score” value: -0.0128 for the first, -0.0601 for the second.

Compared with CAGTTGAG, ACGGGCTC is higher in “PBM E-score” value: -0.255 for the first, 0.128 for the second.

First: AATAACGT
Second: TGAACGAA
The “PBM E-score” value of the first is lower: 0.133 for the first, 0.458 for the second.

Compared with TCAACGAA, TTAACGAA is higher in “PBM E-score” value: 0.249 for the first, 0.448 for the second.

First: ATAACGAA
Second: TGAACGCA
The “PBM E-score” value of the first is higher: 0.197 for the first, 0.189 for the second.

First: CTAACGAA
Second: CTACCGTA
The “PBM E-score” value of the first is lower: 0.287 for the first, 0.301 for the second.

Going from GGACGACC to TCACGACA, the “PBM E-score” value rises from -0.212 to -0.138.

Going from GAACGACC to TAACGACA, the “PBM E-score” value falls from 0.429 to 0.381.

For CAACGACA, the “PBM E-score” value was 0.313.
